Assay [1] addresses Glucocorticoid receptor (Homo sapiens) (UniProt P04150). In words: qHTS assay for small molecule agonists of glucocorticoid receptor signaling (AID 588532; active = well fitted curve in the direction sought with a large enough effect in the signal ratio, with a control signal flat; the % refers to the signal ratio;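 also: 100% = dexamethasone at 0.1 µM and 0% = DMSO only wells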). The note with it: HeLa MMTV-bla, beta-lactamase ratio, agonist, 18 h; stronger effect = higher value; percent of dexamethasone control, DMSO zero. The gist of the method: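 Stimulation of a glucocorticoid response element-driven beta-lactamase gene was measured in HeLa cells. Responses were scaled between DMSO basal and 0.1 uM dexamethasone, then fitted for half-maximal stimulation.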

Assay [2] has the same target. In words: qHTS assay for small molecule antagonists of glucocorticoid receptor signaling (AID 588533; active = well fitted inhibition curve with a large enough effect in the signal ratio, with a control signal flat, not every such curve was filed as active; the % refers to the signal ratio;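 also: cells stimulated with 2 nM dexamethasone as agonist; % is scaled to controls: 0 for no effect and ±100 for the full control effect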). The gist of the method: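 Antagonist-mode qHTS: compound titrations added to GRE-bla HeLa cells, then dexamethasone 2 nM final; 18 h, 37 C. CCF4 FRET fluorescence normalized to dexamethasone and DMSO; IC50 from Hill fit.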
Assay [3] in a line: qHTS assay for small molecule antagonists of peroxisome proliferator-activated receptor delta signaling (AID 588535; active = well fitted inhibition curve with a large enough effect in the signal ratio, with a control signal flat, not every such curve was filed as active; the % refers to the signal ratio;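 as to max response: cells co-treated with a PPAR-delta agonist as stimulator during compound exposure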). The note with it: HEK293T PPARd-UAS-bla, beta-lactamase FRET ratio, 18 h; 460 nm channel. In a few lines:
(§1)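 Reporter: UAS-bla under PPAR-delta response element, HEK293T host. Medium: 2% charcoal/dextran FBS. Dosing: titration, 18 hrs, 37 C. Detection: CCF4, 2 hrs RT, 405 ex/460 and 530 em.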

The target of assay [4] is Peroxisome proliferator-activated receptor delta (Homo sapiens) (UniProt Q03181). Described as above. The gist of the method: as §1
In assay [5] the target is Peroxisome proliferator-activated receptor gamma (Homo sapiens) (UniProt P37231). In words: qHTS assay for small molecule agonists of peroxisome proliferator-activated receptor gamma signaling (AID 588536; active = well fitted curve in the direction sought with a large enough effect in the signal ratio, with a control signal flat, not every such curve was filed as active; the % refers to the signal ratio;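 also: 0% = DMSO basal wells and 100% = rosiglitazone at 2 µM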). The gist of the method: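 GeneBLAzer PPAR-gamma-UAS-bla HEK293 cells in 1% charcoal/dextran-treated FBS medium were treated 16 h at 37 C with compounds. Beta-lactamase activity was read by CCF4 ratio (460/530 nm). Response was normalized to 2 uM rosiglitazone (100%) and DMSO, then Hill-fitted for EC50 and efficacy.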

Assay [6] concerns the target Vitamin D3 receptor (Homo sapiens) (UniProt P11473). Kind of assay: qHTS assay for small molecule agonists of vitamin D receptor signaling (AID 588543).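 Also: 0% = DMSO basal and 100% = reference agonist control.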 The gist of the method:
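Reporter cells (HEK293T, VDR-UAS-bla) were seeded in medium with 2% charcoal-stripped serum and incubated 5 h, then compounds in concentration series were added for 16 h at 37 °C. Stimulation was scaled between DMSO basal and 50 nM 1α,25-dihydroxyvitamin D3.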

Assay [7] can be described thus: qHTS assay for small molecule agonists of retinoid X receptor alpha signaling (AID 588544).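 As to activation: 0% = DMSO basal wells and 100% = reference agonist.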 Particulars: HEK293T RXRa-UAS-bla, beta-lactamase reporter, 18 h; 530 nm emission.
Assay [8] addresses Retinoic acid receptor RXR-alpha (Homo sapiens) (UniProt P19793). The description is as above.
The target of assay [9] is Thyroid hormone receptor beta (Homo sapiens) (UniProt P10828). Kind of assay: qHTS assay for small molecule agonists of thyroid hormone receptor beta signaling (AID 588545). In a few lines:
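Agonist activity was read as beta-lactamase CCF4 fluorescence (405 ex, 460/530 em), scaled between DMSO (0%) and 10 nM T3 (100%), then Hill-fitted for EC50 and efficacy. HEK 293 TR-UAS-bla cells in 2% charcoal/dextran FBS medium were exposed 18 h at 37 C.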

Assay [10] in a line: qHTS assay for small molecule antagonists of retinoid X receptor alpha signaling (AID 588546; active = well fitted inhibition curve with a large enough effect in the signal ratio, with a control signal flat, not every such curve was filed as active; the % refers to the signal ratio;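 also: cells stimulated with 9-cis-retinoic acid as agonist; % is scaled to controls: 0 for no effect and ±100 for the full control effect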). The note with it: HEK293T RXRa-UAS-bla, beta-lactamase ratio, antagonist mode; measured here: W530 green channel, cytotoxicity proxy. In a few lines: (§2)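 Beta-lactamase reporter inhibition, read as CCF4 fluorescence ratio (ex 405, em 460/530 nm) after 2 h at RT. HEK293T UAS-bla cells, 2500/well, were stimulated with 9-cis-RA at 500 or 100 nM final alongside test compound for 18 h at 37 C.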

The target of assay [11] is Retinoic acid receptor RXR-alpha (Homo sapiens) (UniProt P19793). The assay is described as above. The note with it: HEK293T RXRa-UAS-bla, beta-lactamase ratio, antagonist mode. In a few lines: as §2
Assay [12] has as its target Estrogen receptor (Homo sapiens) (UniProt P03372). In words: qHTS assay for small molecule antagonists of estrogen receptor alpha signaling (AID 588513; active = well fitted curve in the direction sought with a large enough effect in the signal ratio, with a control signal flat, not every such curve was filed as active; the % refers to the signal ratio; also: % is scaled to controls: 0 for no effect and ±100 for the full control effect). The gist of the method: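 Fluorescence from CCF4 substrate after 2 h at room temperature gave reporter activity; cells had been exposed to compound and 0.5nM 17-beta-estradiol for 18 h at 37 C. Hill-equation fitting yielded IC50 and maximal response.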

Assay [13] deals with Bile acid receptor (Homo sapiens) (UniProt Q96RI1). Kind of assay: qHTS assay for small molecule antagonists of farnesoid X receptor signaling (AID 588526). Also: % is scaled to controls: 0 for no effect and ±100 for the full control effect. The gist of the method: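 Concentration-response titrations were fitted to the Hill equation for half-maximal inhibition and maximal response, with data normalised to 50 uM chenodeoxycholic acid and DMSO control wells. Cells: FXR-UAS-bla HEK293T, dialyzed FBS.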

In assay [14] the target is Vitamin D3 receptor (Homo sapiens) (UniProt P11473). Kind of assay: qHTS assay for small molecule antagonists of vitamin D receptor signaling (AID 588541). In a few lines:
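VDR-UAS-bla HEK293T cells (2000/well, 2% charcoal-stripped FBS) were treated with titrated compounds plus 1-alpha,25-dihydroxyvitamin D3 (50 nM or 3 nM final) for 16 h at 37 C. CCF4 beta-lactamase fluorescence was read; Hill fits gave IC50.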

For assay [15], the target named is Androgen receptor (Homo sapiens) (UniProt P10275). In words: qHTS assay for small molecule agonists of androgen receptor signaling (AID 588515; active = well fitted curve in the direction sought with a large enough effect in the signal ratio, with a control signal flat; the % refers to the signal ratio; also: % is scaled to controls: 0 for no effect and ±100 for the full control effect). Particulars: AR-UAS-bla HEK293, beta-lactamase ratio, agonist 16 h; stronger effect = higher value. The gist of the method:
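EC50 and efficacy came from Hill fits of titrations (up to 92 uM) normalized to 30 nM R1881 as 100% and DMSO as 0%. Compound exposure was 16 h at 37 C on AR-UAS-bla HEK293 cells, with a 405/460/530 nm CCF4 fluorescence read.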

For assay [16] the target is unchanged. Kind of assay: qHTS assay for small molecule antagonists of androgen receptor signaling (AID 588516; active = well fitted curve in the direction sought with a large enough effect in the signal ratio, with a control signal flat, not every such curve was filed as active; the % refers to the signal ratio; also: % is scaled to controls: 0 for no effect and ±100 for the full control effect). The gist of the method: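 Cells were plated and incubated 5 h, compounds added in titration, then R1881 (10 nM final) as agonist. After 16 h at 37 C, CCF4 substrate was loaded for 2 h at room temperature and fluorescence measured.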
Assay [17] deals with Ubiquitin carboxyl-terminal hydrolase 1 (Homo sapiens) (UniProt O94782). In words: Inhibitors of USP1/UAF1: Pilot qHTS (AID 504865; active = well fitted inhibition curve with a large enough effect;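 also: rhodamine fluorescence freed from ubiquitin-rhodamine substrate followed over time; top concentration of the series differs between compounds; % is scaled to controls: 0 for no effect and ±100 for the full control effect; nearly all actives have a fitted effect of over 35% in size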). The gist of the method:
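In 50mM HEPES pH 7.8 containing 0.5mM EDTA, 1mM TCEP, 0.1 mg/ml BSA and 0.01% Tween-20, 1nM USP1/UAF1 is exposed to compound for 15 min, then Ub-Rho (150nM final) is added and fluorescence is read over time.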

Structures are written as SMILES. Where “and” joins values, the source holds several entries; their conditions need not be identical. Identical values can stand only once. Records with an inconclusive call do not appear. Calls of active or inactive are those of the source. Unless noted, calls follow the shape of the full dose curve.

Sequence of Peroxisome proliferator-activated receptor gamma (Homo sapiens) (P37231 whole entry, looked up): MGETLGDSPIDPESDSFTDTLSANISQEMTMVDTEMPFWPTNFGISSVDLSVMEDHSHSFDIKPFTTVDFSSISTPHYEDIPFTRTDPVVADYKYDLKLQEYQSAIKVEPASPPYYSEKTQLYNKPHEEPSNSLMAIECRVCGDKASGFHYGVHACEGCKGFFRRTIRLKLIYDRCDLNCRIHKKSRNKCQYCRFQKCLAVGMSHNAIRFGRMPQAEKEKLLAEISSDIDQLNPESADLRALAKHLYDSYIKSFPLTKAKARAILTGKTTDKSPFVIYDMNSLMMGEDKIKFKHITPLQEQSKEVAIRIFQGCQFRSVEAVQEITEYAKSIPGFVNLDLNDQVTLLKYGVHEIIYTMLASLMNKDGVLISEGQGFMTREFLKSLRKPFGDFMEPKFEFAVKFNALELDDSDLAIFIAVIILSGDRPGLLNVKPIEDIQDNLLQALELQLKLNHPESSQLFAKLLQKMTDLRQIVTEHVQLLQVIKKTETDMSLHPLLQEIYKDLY
Sequence of Thyroid hormone receptor beta (Homo sapiens) (P10828 whole entry, looked up): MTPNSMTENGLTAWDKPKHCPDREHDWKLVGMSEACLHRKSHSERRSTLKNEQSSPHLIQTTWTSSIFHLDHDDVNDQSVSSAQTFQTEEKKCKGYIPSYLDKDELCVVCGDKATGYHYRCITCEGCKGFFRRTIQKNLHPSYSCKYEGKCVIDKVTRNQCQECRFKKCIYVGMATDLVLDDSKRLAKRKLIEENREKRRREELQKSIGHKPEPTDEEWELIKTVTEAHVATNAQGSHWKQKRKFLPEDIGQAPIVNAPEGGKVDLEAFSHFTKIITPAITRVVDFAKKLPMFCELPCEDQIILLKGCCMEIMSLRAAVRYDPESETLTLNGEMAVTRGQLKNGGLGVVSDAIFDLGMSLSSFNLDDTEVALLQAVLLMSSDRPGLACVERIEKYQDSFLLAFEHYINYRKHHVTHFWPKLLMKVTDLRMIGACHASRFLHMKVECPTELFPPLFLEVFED
Sequence of Ubiquitin carboxyl-terminal hydrolase 1 (Homo sapiens) (O94782 whole entry, looked up): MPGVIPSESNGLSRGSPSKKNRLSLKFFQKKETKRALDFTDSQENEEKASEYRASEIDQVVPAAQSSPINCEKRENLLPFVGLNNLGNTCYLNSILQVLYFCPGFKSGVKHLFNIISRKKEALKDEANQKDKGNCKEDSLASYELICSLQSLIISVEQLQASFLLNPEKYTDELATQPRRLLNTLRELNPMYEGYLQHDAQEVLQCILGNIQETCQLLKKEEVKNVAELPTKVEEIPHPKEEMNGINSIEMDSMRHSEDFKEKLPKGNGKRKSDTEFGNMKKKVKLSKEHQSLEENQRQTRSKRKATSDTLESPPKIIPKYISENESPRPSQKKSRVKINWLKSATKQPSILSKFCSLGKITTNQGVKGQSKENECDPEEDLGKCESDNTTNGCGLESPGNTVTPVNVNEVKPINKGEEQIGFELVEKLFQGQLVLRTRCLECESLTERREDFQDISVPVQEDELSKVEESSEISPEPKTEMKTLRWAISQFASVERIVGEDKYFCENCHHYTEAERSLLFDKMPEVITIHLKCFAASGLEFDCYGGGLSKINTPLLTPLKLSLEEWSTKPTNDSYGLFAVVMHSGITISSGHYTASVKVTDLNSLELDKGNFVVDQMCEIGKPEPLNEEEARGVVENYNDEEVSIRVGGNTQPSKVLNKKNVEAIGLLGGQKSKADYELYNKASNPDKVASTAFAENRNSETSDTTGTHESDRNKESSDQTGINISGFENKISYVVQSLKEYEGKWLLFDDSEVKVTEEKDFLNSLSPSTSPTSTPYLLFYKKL
Sequence of Retinoic acid receptor RXR-alpha (Homo sapiens) (P19793 whole entry, looked up): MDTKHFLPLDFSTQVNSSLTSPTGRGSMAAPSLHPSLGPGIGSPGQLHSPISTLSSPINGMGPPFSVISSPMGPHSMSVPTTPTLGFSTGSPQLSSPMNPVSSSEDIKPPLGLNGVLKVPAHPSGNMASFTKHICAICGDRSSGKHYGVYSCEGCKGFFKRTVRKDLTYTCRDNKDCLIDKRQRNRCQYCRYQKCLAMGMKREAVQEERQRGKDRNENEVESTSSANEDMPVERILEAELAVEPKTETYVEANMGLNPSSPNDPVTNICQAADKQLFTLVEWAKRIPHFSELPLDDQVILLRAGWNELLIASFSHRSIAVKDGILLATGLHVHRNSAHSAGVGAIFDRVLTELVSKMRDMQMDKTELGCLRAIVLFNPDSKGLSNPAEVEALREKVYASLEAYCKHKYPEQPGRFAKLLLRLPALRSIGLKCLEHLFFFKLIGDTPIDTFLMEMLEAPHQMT
Sequence of Estrogen receptor (Homo sapiens) (P03372 whole entry, looked up): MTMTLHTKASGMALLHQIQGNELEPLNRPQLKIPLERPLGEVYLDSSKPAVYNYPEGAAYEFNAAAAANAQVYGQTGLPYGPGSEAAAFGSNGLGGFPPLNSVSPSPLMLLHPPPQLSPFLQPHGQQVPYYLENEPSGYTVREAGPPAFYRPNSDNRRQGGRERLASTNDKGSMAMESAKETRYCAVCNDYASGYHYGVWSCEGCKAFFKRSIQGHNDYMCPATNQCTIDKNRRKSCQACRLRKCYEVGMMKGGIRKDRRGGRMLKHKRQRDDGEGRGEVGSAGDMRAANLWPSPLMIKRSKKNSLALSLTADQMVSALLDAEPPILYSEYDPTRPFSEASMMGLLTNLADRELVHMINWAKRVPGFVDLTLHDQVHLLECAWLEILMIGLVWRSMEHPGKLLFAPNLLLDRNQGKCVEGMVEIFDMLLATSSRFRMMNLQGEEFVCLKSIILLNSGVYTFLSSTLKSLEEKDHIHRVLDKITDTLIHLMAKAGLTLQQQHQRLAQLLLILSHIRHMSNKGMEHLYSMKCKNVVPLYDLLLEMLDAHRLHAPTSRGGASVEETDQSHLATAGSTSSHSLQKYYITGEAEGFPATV
Sequence of Vitamin D3 receptor (Homo sapiens) (P11473 whole entry, looked up): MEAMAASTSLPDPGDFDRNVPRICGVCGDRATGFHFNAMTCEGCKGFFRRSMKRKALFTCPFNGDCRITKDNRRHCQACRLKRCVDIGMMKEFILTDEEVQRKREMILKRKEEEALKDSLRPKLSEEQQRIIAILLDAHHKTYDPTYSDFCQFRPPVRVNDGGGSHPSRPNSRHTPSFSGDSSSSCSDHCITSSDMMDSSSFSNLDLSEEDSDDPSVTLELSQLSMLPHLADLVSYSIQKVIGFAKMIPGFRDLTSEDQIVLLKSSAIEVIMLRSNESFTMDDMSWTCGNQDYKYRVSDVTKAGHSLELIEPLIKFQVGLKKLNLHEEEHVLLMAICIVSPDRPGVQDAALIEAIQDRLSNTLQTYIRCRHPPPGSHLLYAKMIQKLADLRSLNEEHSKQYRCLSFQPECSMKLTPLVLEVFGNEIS
Sequence of Bile acid receptor (Homo sapiens) (Q96RI1 whole entry, looked up): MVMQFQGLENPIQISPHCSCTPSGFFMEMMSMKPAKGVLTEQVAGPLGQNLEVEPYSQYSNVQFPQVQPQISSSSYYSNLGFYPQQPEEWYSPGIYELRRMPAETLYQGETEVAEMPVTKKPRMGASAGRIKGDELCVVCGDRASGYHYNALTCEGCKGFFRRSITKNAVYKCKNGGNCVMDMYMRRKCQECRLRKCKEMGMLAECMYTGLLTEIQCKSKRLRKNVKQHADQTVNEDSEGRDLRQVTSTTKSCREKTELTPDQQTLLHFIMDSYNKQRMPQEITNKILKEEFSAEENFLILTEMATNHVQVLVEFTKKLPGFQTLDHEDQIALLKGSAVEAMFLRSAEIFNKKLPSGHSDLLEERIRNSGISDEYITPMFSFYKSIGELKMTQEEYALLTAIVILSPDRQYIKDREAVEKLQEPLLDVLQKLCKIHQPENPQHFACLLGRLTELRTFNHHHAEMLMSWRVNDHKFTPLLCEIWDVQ
Sequence of Peroxisome proliferator-activated receptor delta (Homo sapiens) (Q03181 whole entry, looked up): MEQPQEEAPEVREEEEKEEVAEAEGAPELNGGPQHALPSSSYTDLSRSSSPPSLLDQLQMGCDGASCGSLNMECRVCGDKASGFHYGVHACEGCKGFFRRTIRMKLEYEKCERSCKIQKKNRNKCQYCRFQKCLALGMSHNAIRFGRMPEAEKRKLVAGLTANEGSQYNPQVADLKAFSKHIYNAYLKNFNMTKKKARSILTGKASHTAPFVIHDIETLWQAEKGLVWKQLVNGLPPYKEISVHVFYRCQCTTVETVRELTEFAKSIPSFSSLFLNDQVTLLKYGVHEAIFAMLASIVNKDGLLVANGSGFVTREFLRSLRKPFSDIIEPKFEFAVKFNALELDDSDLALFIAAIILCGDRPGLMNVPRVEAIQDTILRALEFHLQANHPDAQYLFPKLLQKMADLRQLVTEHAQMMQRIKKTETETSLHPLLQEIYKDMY
Sequence of Glucocorticoid receptor (Homo sapiens) (P04150 whole entry, looked up): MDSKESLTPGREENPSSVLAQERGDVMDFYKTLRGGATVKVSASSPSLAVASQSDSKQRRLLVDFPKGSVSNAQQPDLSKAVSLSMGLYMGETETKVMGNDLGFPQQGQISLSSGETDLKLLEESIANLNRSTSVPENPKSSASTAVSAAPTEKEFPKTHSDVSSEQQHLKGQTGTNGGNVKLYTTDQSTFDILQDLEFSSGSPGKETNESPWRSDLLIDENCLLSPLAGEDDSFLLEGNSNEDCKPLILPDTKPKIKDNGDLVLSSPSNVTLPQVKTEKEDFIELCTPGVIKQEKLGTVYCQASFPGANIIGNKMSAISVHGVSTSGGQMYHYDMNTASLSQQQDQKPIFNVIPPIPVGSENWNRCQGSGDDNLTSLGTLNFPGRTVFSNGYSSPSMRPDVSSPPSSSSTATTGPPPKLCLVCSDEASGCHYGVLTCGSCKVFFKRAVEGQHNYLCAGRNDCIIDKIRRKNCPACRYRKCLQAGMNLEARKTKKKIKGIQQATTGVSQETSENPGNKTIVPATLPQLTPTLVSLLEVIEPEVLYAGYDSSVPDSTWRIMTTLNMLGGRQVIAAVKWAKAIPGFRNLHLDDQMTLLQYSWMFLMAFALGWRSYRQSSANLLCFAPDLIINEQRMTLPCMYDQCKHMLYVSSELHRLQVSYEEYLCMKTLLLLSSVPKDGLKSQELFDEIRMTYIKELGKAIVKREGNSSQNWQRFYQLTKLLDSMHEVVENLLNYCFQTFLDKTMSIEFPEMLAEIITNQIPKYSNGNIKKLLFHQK

In the case of `CO[C@@H]1[C@H](OC(=O)/C=C/C=C/C=C/C=C/C(=O)O)CC[C@]2(CO2)[C@H]1[C@@]1(C)O[C@@H]1CC=C(C)C`, the activation in [1] is -1.18% (inactive). Also, the Potency entry in assay [2] was “inactive”. For the same compound, the max response in assay [3] is 39.3%; in assay [7] it was 11.1%; in [10] it was -0.294%; in assay [11] it was 18.1% (inactive). Further, the call in assay [4], in assay [5], in [6], in assay [8] and in [9] was inactive.

Turning to `OB(O)O`, the Potency result in assay [12] and in assay [2] was “inactive” throughout. Also, the call in assay [13], in [4], in assay [5], in [14], in [6] and in assay [8] was inactive. Moreover, the compound was classed as inactive in assay [9]. Besides, the activation in assay [1] was -3.94% (inactive) and -21.4% (inactive). Further, the max response in assay [3] was 1.13%; in assay [7], -5.98% and -1.26%; in [10], -7.19% and -10.5%; in assay [11], 9.01% (inactive) and 7.69% (inactive).

On to `CC(C)[C@@H]1CC[C@@H](C)C[C@H]1O`, for which the activation in assay [15] was 9.8% (inactive). Moreover, the compound was classed as inactive in assay [16], in assay [13], in assay [4], in assay [5], in assay [14] and in [6]. Moreover, the outcome in assay [8] and in assay [9] was inactive. Besides, the max response in [3] was -3.98%; in assay [7] it was -16.2%.

For the compound `C[Si](C)(C)O[Si](C)(C)C`, in [17], the Potency entry is “inactive”. For the same compound, the call in [13], in assay [4], in assay [5], in assay [14], in [6] and in assay [8] was inactive. For the same compound, the compound was called inactive in assay [9]. Also, the max response in [3] is 8.43%; in assay [7], -7.56%; in assay [10], -6.12%; in assay [11], -23.1% (inactive).

Consider `Cc1ncc[nH]1`, for which the Potency result in [17] and in assay [2] was “inactive” in each case. Also, the result in assay [13], in [4], in [5], in assay [14], in [6] and in assay [8] was inactive. In assay [9], the outcome was inactive. Moreover, the max response is 34.3% in assay [3], 5.14% in [7], 2.25% in assay [10] and 11.5% (inactive) in assay [11].

On to `Cc1ccc(S(=O)(=O)NCl)cc1`, for which the Potency entry in assay [12] and in assay [2] was “inactive” throughout. Also, the activation in [1] is 0.935% (inactive). Besides, the max response in assay [3] is -27%; in [7], -13.1%; in assay [10] it was -12.9%; in assay [11], 17.1% (inactive). Moreover, the outcome in [4], in [5], in assay [8] and in [9] was inactive.

In the case of `CCOC(C)OCC`, the Potency result in assay [17] and in assay [2] was “inactive” each time. Also, the activation in [1] is -4.92% (inactive). Besides, the outcome in assay [14], in assay [6] and in assay [8] was inactive. For the same compound, the max response in assay [7] was -21.2%; in assay [10] it was -5.73%; in [11], -3.17% (inactive).

With `CC(C)CCC[C@@H](C)[C@H]1CC[C@H]2[C@@H]3CC=C4C[C@@H](O)CC[C@]4(C)[C@H]3CC[C@]12C`, the Potency entry in assay [17] was “inactive”. Moreover, the compound was called inactive in assay [13], in [5], in [6] and in [9]. Further, the activation in assay [1] is 13.5% (inactive). Moreover, the figures for the max response in assay [10] and in assay [11] were 11.8% and -19.4% (inactive), respectively.

These data come from PubChem BioAssay (NCATS).
